D3 antag = antagonists of human D3 dopamine receptor | max response, negative = inhibition, % | 360,000 tested, 2.5% active | D3R cells, DiscoveRx beta-arrestin luminescence, antagonist mode; stronger effect = lower value | AID 652054; in the data active means max response below about -50%; inconclusive means no clear call, values can overlap the other calls; further: on the % scale 0 is the no-effect control and ±100 the full control effect
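Cells expressing the human receptor were seeded at 1500 cells/well, incubated overnight at 37 degrees C in 5% CO2, then exposed to library compounds with dopamine controls for 90 minutes at 37 degrees C before luminescent detection.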
TSG101-PTAP inh = blocks PTAP/TSG101 interaction to inhibit HIV-1 budding; Q99816; Fluorescence polarization, FITC-PTAP peptide / Tsg101 binding; Potency, µM (highest dose often 115 µM), for inactives: at the top dose activity change, negative = inhibition, usual class: inhibitors; 340,000 tested, under 10 active; AID 493005; active means well fitted inhibition curve with a large enough effect in the main read-out, with a control signal flat, not every such curve was filed as active; inconclusive means small, poorly fitted or top-dose-only effect, or effect the other way, or a change in a side signal; inactive means no such curve, though single readings can be large or run the other way; further: potency means the concentration at half of the fitted maximal effect; % of control where 0% means no effect
Target sequence (Q99816 whole entry, looked up): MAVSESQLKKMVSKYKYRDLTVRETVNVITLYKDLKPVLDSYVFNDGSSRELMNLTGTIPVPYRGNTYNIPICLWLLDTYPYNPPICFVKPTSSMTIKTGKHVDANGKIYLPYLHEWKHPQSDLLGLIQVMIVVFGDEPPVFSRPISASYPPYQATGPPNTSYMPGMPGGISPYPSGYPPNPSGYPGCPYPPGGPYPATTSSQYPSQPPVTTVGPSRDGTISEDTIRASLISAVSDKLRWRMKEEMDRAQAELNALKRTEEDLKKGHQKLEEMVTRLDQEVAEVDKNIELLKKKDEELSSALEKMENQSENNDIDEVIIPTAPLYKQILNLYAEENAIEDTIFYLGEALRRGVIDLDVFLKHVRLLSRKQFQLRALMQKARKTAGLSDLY
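Compounds were pin-transferred onto Tsg101 binding domain (10 uM final) in HEPES pH 7.5 buffer, then FITC-PTAP peptide was added at 50 nM final. After 20 min at RT, polarization reported peptide displacement across a qHTS concentration series.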
Rango-impB inh = prevents formation of the Rango-importin beta complex; Q14974; Rango CFP/YFP FRET sensor + importin beta, 45 min; Potency, µM (top dose mostly 92.2 µM), for inactives: top-dose inhibition of complex formation; 340,000 tested, 0.031% active; AID 540263;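 further: potency means the concentration at half of the fitted maximal effect; 0% = DMSO wells and 100% = buffer wells lacking importin beta; nearly all actives have a fitted effect of over 15% in size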
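FRET biosensor Rango (snurportin 1 IBB between N-terminal EYFP and C-terminal Cerulean), 50 nM in PBS/1 mM DTT/0.02% Tween-20/0.1% BSA, preincubated 5 min RT with compound; 0.125 microM importin beta added, 45 min RT, CFP/YFP FRET ratio read.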
DRD3 agonist = agonists of human D3 dopamine receptor; P35462; max activation, %; 410,000 tested, 0.58% active; D3R DiscoveRx beta-arrestin cells, luminescence, 90 min; in the data active means max activation above about 30%; further: 0% is about no effect
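Agonist mode: compounds and dopamine controls were applied to plated cells for 90 min at 37 degrees C after an overnight attachment at 1500 cells/well. Luminescent read-out followed 30 - 60 minutes at room temperature with DiscoveRx detection reagent.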
Mm-Cpn inhibitor = M. maripaludis TRiC chaperonin inhibition. purified Mm-Cpn ATPase, ADP Transcreener TR-FRET. Potency, µM (top dose mostly 76.9 µM), without a hit: top-dose activity, negative = inhibition, most hits filed as inhibitors. 330,000 tested, 0.031% active. AID 504842; active means well fitted inhibition curve with a large enough effect; inconclusive means small, poorly fitted or top-dose-only effect; further: potency means the concentration at half of the fitted maximal effect; on the % scale 0 is the no-effect control and ±100 the full control effect; nearly all actives have a fitted effect of over 80% in size
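Reaction buffer contained 30 mM Tris pH 7.4, 100 mM KCl, 5 mM MgCl2 and 1 mM DTT. Mm-CPN (25 nM final) hydrolysed 10 uM ATP over 30 min at 37°C; ADP was read by HTRF.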
Rango release inh = prevents RanGTP from dissociating the Rango-importin beta complex. O95149+P62826. Biochemical FRET Rango-importin beta, RanGTP-induced dissociation. Potency, µM (series often up to 46.1 µM), without a hit: top-dose activity change, negative = inhibition. 340,000 tested, 0.071% active; further: potency means the concentration at half of the fitted maximal effect; % of control where 0% means no effect; nearly all actives have a fitted effect of over 45% in size
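Compounds preincubate 5 min with complex of recombinant Rango and importin beta in PBS with 1 mM DTT. Ran (0.6 uM) loaded with 2 mM GTP plus 0.2 uM RCC1 starts dissociation; FRET is recorded 45 min later.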
Active calls of the source: *; ? = inconclusive; . = not tested or not shown. Hits are enriched below; roughly 2.9% of the tested compounds scored in any of these assays. Unless noted, the call rests on the fitted dose curve.

SMILES	D3 antag	TSG101-PTAP inh	Rango-impB inh	DRD3 agonist	Mm-Cpn inhibitor	Rango release inh
COc1ccc(NS(=O)(=O)c2ccc(NS(=O)(=O)c3ccc4c(c3)OCCO4)cc2)cc1	.	.	.	-11.8	.	.
CC(C)NS(=O)(=O)c1ccc(NC(=S)NC(=O)c2cccc([N+](=O)[O-])c2)cc1	-94.1*	3.7%	5.7%	-59.3	0.0%	-1.2%
CCOC(=O)N1CCC(NC(=O)CSCc2nc(-c3ccc(OCC)cc3)oc2C)CC1	19.5	-10.0%	2.4%	6.2	0.8%	4.9%
CCCCNC(=O)C1CCC(Cn2c(=O)c3sccc3n(Cc3ccccc3)c2=O)CC1 (stereo unspecified)	.	.	.	4.9	.	.
CC(=O)Nc1ccc(-c2ccnc3c2CC(C)(C(=O)NCCc2ccccc2)O3)cc1 (stereo unspecified)	-114.9*	.	.	-21.3	.	.
CN(C)CCCNc1oc(-c2ccccc2Cl)nc1S(=O)(=O)c1ccccc1	-72.4*	-0.5%	-1.3%	-20.6	0.3%	14.6%
Cc1cccc(NC(=O)C2CCCN(S(=O)(=O)c3c(C)noc3/C=C/N(C)C)C2)c1C (stereo unspecified)	.	.	.	3.2	.	.
CCOc1ccc(-n2c(SCC(=O)c3ccccc3)nc3c([nH]c4ccccc43)c2=O)cc1	.	.	.	-10.2	.	.
Cc1cc(N2CCN(c3ccc(F)cc3)CC2)n2nc(-c3ccc(Cl)cc3)nc2n1	.	.	.	3.3	.	.
C=CCn1c(CCNC(=O)c2ccc(Cl)c(Cl)c2)nnc1SCCOc1ccc(OC)cc1	6.2	-9.5%	4.8%	-15.4	1.2%	2.5%
CS(=O)(=O)N(CC(=O)N1CCN(Cc2ccccc2)CC1)c1ccccc1F	-22.2	-2.6%	-2.5%	-7.2	-3.9%	?
N#C/C(=C\C1=C(N2CCOCC2)C(=C/c2cccc([N+](=O)[O-])c2)/CC1)C(=O)Nc1ccccc1F	?	-1.4%	-0.2%	11.3	-2.6%	19.8%
CCOC(=O)c1sc(NC(=O)C2CCCCC2)nc1C	-1.2	-2.4%	2.0%	-0.9	.	4.7%
CCCn1c(Nc2nc3ccccc3n2C)nc2ccccc21	-101.9*	-2.3%	-1.2%	-22.6	0.6%	-0.7%
Cc1ccc(-n2c(-c3nn(C)c(C)c3Cl)n[nH]c2=S)cc1	-57.1*	-3.8%	0.0%	-3.3	-4.6%	6.8%
COCCNC(=O)Cn1cc(/C=C(\C#N)C(=O)NC2CCCC2)c2ccccc21	-59.7*	-4.0%	?	-5.4	0.7%	?
COc1ccc(C(=O)C2CCCN(Cc3cnc(N4CCCC4)s3)C2)cc1OC (stereo unspecified)	-7.2	-3.8%	-0.1%	-3.9	-1.3%	4.8%
CCOc1cc(N(CC)CC)ccc1/C=C(/C#N)c1nc2ccccc2[nH]1	-53.6*	?	?	-7.4	0.0%	?
Cc1cc(C)c(C(=O)N2CCCC(N3CCN(c4cccc(C(F)(F)F)c4)CC3)C2)o1 (stereo unspecified)	-54.4*	1.6%	1.3%	-4.7	-0.2%	-7.1%
CCN(CC)CCOC(=O)CCc1cccc2ccccc12	-66.2*	-1.8%	1.0%	0.9	-0.7%	-10.5%
Nc1nc2ncccc2cc1C(=O)NC1CCCCC1	-19.6	.	.	76.9*	.	.
COc1ccc(OC)c(NC(=O)C2(C)CCN2Cc2ccccc2OC(F)F)c1 (stereo unspecified)	43.2	.	.	91.8*	.	.
O=C(CS(=O)c1ccc(C(F)(F)F)cc1[N+](=O)[O-])Oc1ccccc1 (stereo unspecified)	?	0.5%	8.0%	-15.8	1.1%	3.0%
Cc1c(OCC(=O)NCc2ccccn2)ccc2c(-c3ccccc3)cc(=O)oc12	9.0	-1.2%	-0.5%	-4.5	0.3%	-12.2%
Cc1ccccc1OCC(=O)Nc1nnc(SCc2cc(=O)n3cccc(C)c3n2)s1	.	.	.	1.8	.	.
Fc1ccc(N2CCN(Cc3nnc(-c4ccccc4Cl)o3)CC2)cc1	.	.	.	1.9	.	.
Cc1ccccc1N1C(=O)CC(Sc2nnc(-c3ccccc3)o2)C1=O (stereo unspecified)	-78.9*	0.1%	-3.2%	-11.1	?	-14.0%
